Values joined by “and” are separate entries in the source; they are usually repeats but may differ in a detail not shown here. Equal values may be shown once. The campaign covered roughly 340,000 compounds. About 1,000 (0.29%) were called active. Not all results are given here. Results with a measured potency or affinity are listed apart. A number with no mark means an inactive call. Rule as the data show it: inconclusive = inhibition above about 27% without an active follow-up result; inactive = below that.
Assay: NS1A inhibition, H1N1 influenza, cell based functional assay (AID 504329)
Settings: percent inhibition, at 12.5 µM, hits give high values
In the case of `O=C(c1cccc(C(F)(F)F)c1)C1CCCN(C(=O)c2cc(C3CC3)[nH]n2)C1` (centres undefined), the inhibition is reported as -9.76%.
Compound `CS(=O)(=O)Nc1ccc(C(=O)Nc2ccccc2C(=O)NCc2ccco2)cc1` has an inhibition of -1.06%.
With `Nc1nnc(CC(=O)N/N=C/c2cc([N+](=O)[O-])cc(Br)c2O)s1` the inhibition was 7.8%.
For `O=C(CCC(=O)Nc1ccc(Br)cc1)N/N=C/c1cc([N+](=O)[O-])ccc1O`, the inhibition was -1.12%.
Compound `Nc1nnc(CC(=O)N/N=C/c2ccc([N+](=O)[O-])cc2)s1` has an inhibition of -6.47%.
In the case of `O=C(Cn1cncn1)N/N=C/c1ccccc1Cl`, the inhibition is reported as -0.24%.
`O=C(CSc1ccccn1)N/N=C/c1cc([N+](=O)[O-])ccc1O` gave an inhibition of 21.2%.
With `Cc1cc(C(=O)N/N=C/c2ccc([N+](=O)[O-])cc2)c2ccccc2n1` the inhibition was 8.83%.
For `O=C(N/N=C/c1cc([N+](=O)[O-])ccc1O)c1cc(-c2ccccc2)nc2ccccc12`, the inhibition was 15.9%.
In the case of `O=C(Cn1cncn1)N/N=C/c1cccc2ccccc12`, the inhibition is reported as -2.86%.
For `CC(OC(=O)C12CC3CC(CC(O)(C3)C1)C2)C(N)=O` (centres undefined), the inhibition was -5.93%.
`Cc1cc(C)n(-c2ccc(C(=O)Nc3ccc(N4CCOCC4)cc3)cc2)n1` gave an inhibition of -0.85%.
`CC(Oc1ccc(Cl)cc1Cl)c1nc(-c2ccc(NC(=O)c3ccncc3)cc2)no1` (centres undefined) gave an inhibition of 6.94%.
For `CCOC(=O)N1CCN(S(=O)(=O)c2ccc(C)c(C)c2C)CC1`, the inhibition was -2.44%.
With `C=C[C@@H]1CN2CCC1C[C@@H]2[C@@H](O)c1ccnc2ccc(OC)cc12` (some centres undefined) the inhibition was -0.14% and 2.49%.
Work on `CCCCOc1ccc(CCC(=O)N/N=C/c2ccco2)cc1` yielded an inhibition of -16.9%.
`O=c1c(-c2ccnn2-c2ccc(F)cc2)cnc2n1CCS2` gave an inhibition of 11.8%.
For `O=C(Nc1c2c(nn1-c1ccc(Cl)cc1)CS(=O)(=O)C2)C1CC1`, the inhibition was -8.81%.
`O=C(CSc1nnc(-c2ccc(Cl)cc2)n1-c1ccc(Cl)cc1)N/N=C/c1ccco1` showed an inhibition of -4.44%.
`O=C(N/N=C/c1ccc([N+](=O)[O-])cc1)c1cccc(N2CCCC2=O)c1` gave an inhibition of -4.45%.
With `O=C(N/N=C/c1cc(Br)ccc1O)c1cccc(N2CCCC2=O)c1` the inhibition was -7.38%.
With `COc1ccc(N2CC(C(=O)N/N=C/c3ccc([N+](=O)[O-])cc3)CC2=O)cc1` (centres undefined) the inhibition was 3.03%.
With `COc1ccc(N2CC(C(=O)Nc3ccc([N+](=O)[O-])cc3Br)CC2=O)cc1` (centres undefined) the inhibition was -1%.
`O=C1NCCCC1C(=O)N/N=C/c1ccccc1[N+](=O)[O-]` (centres undefined) gave an inhibition of 4.74%.
In the case of `O=C1NCCCC1C(=O)N/N=C/c1ccccc1O` (centres undefined), the inhibition is reported as 1.62%.
Work on `COc1ccc(Cl)cc1C(=O)NC1=NCCS1` yielded an inhibition of 3.24%.
In the case of `N#Cc1ccc(Oc2ncccn2)cc1`, the inhibition is reported as -1.76%.
Compound `CC(=O)Nc1ccc(S(=O)(=O)N(C)CC(=O)OCC(=O)c2cc(C)n(-c3ccc4c(c3)OCO4)c2C)cc1` has an inhibition of 4.97%.
Work on `COc1cc(/C=C2\SC(=O)N(Cc3ccc(F)cc3)C2=O)cc([N+](=O)[O-])c1O` yielded an inhibition of 26.1%.
For `COc1cc(/C=C2\SC(=O)N(c3ccc(Cl)cc3)C2=O)cc([N+](=O)[O-])c1O`, the inhibition was -5.87%.
Work on `CCN(CC)c1ccc(C(=O)Nc2cccc(F)c2)cc1` yielded an inhibition of 0.06%.
`CCN(CC)c1ccc(NC(=O)c2ccc3c(c2)OCO3)cc1` showed an inhibition of 21.3%.
In the case of `Cc1cc(C(=O)OCC(=O)Nc2ccccc2C)c(C)o1`, the inhibition is reported as -4.72%.
`Cc1c(N=C2C(=O)Nc3ccccc32)c(=O)n(-c2ccccc2)n1C` gave an inhibition of 11%.
`Cc1c(N=c2scc(-c3ccccc3)n2C)c(=O)n(-c2ccccc2)n1C` showed an inhibition of -5.38%.
Compound `Cc1ccc(N2C(=O)CN(Cc3ccccc3)C2=S)cc1C` has an inhibition of -6.48%.
In the case of `O=[N+]([O-])c1cc(/C=N\Nc2ccccn2)ccc1Cl`, the inhibition is reported as -4.08%.
`O=C(N/N=C/c1ccc(O)c([N+](=O)[O-])c1)c1ccncc1` gave an inhibition of 13.6%.
`COc1ccc(CC(=O)Nc2cc(S(=O)(=O)N3CCOCC3)ccc2N2CCCC2)cc1OC` showed an inhibition of 2.03%.
Compound `NC(=O)c1ccc(-c2c(-c3ccccc3)sc3ccccc23)cc1` has an inhibition of -3.51%.
In the case of `CCOC(=O)N1CCC(NC(=O)CCc2c(C)nc3c(c(C)nn3C(C)(C)C)c2C)CC1`, the inhibition is reported as 0.25%.
Compound `CNC(=S)NNc1nc(-c2ccccc2)c2cc(Cl)ccc2n1` has an inhibition of 8.4%.
Work on `COc1ccc(/C=N/Nc2nccnc2Cl)c(OC)c1` yielded an inhibition of -10.3%.
Work on `Nc1c(Cl)ncnc1N/N=C/c1ccnc2ccccc12` yielded an inhibition of -0.57%.
For `Nc1c(Cl)ncnc1N/N=C/c1ccc(O)cc1`, the inhibition was -15.8%.
Work on `Nc1c(Cl)ncnc1N/N=C/c1cccc(O)c1` yielded an inhibition of 17.6%.
In the case of `COc1ccc(/C=N/Nc2ncnc(Cl)c2N)cc1OC`, the inhibition is reported as -17%.
`COc1ccccc1/C=N/Nc1nccnc1Cl` showed an inhibition of 4.08%.
Compound `Cc1cccc(NC(=S)NCc2ccc(F)cc2)c1C` has an inhibition of -12.3%.
Compound `CN1CCN(c2ccc(CNC(=O)c3cc4ccccc4o3)cc2)CC1` has an inhibition of -11.5%.
`CCOC(=O)N1CCN(S(=O)(=O)c2ccc(C(=O)Nc3sc4c(c3C(N)=O)CC(C)(C)NC4(C)C)cc2)CC1` gave an inhibition of -1.86%.
`O=C1NC(=Nc2ccccc2Br)SC1(CO)CO` gave an inhibition of -3.43%.
Compound `COc1cccc(CNc2ccc(S(=O)(=O)Nc3nccs3)cc2)c1O` has an inhibition of -5.98%.
In the case of `CC(=O)NC(CC(=O)O)c1ccccc1` (centres undefined), the inhibition is reported as -5.66%.
With `O=C(c1cc(-c2ccc(Cl)cc2)nc2ccccc12)N1CCOCC1` the inhibition was -19.9%.
`COc1ccc(OC)c(C2=NS(=O)(=O)N(C)C(C(=O)NCc3ccco3)=C2)c1` showed an inhibition of -7.9%.
With `COc1ccc(CN2CCN(c3ccccn3)CC2)cc1OCc1ccccc1` the inhibition was 7.77%.
For `O=C(c1cccc2ccccc12)N1CCN(c2ccc([N+](=O)[O-])c(NCc3ccco3)c2)CC1`, the inhibition was 7.93%.
With `CC(=O)Nc1nnc(CCS(=O)(=O)c2ccc(C)cc2)s1` the inhibition was -6.45%.
For `CCSc1nnc(NC(=O)c2cccnc2Cl)s1`, the inhibition was -1.92%.
For `CCc1nnc(NC(=O)c2cccc(C(=O)Nc3nnc(CC)s3)n2)s1`, the inhibition was -2.25%.
For `CCSc1nnc(NC(=O)c2ccccc2)s1`, the inhibition was -12.7%.
`Cc1ccc(S(=O)(=O)CCc2nnc(NC(=O)c3cnccn3)s2)cc1` showed an inhibition of -1.91%.
Work on `CCc1nnc(NC(=O)c2cnccn2)s1` yielded an inhibition of -0.42%.

— PubChem BioAssay AID504329 (Southern Research Specialized Biocontainment Screening …, 2011)
